The source of these data is PubChem BioAssay (EPA / NIEHS).

Several values for one entry are separate records, joined by “and”; a condition that tells them apart may be missing. Equal values may be shown once. More than one record can exist for a structure, and the calls need not agree. Activity calls are given as the source filed them. Rule for the calls: active = hit-call score of the fitted dose curve at least 0.9, where 1 is the maximum; inactive = score below 0.9.

One assay is described as follows: APR_HepG2_NuclearSize_24hr: Apredica 24-hour HepG2 Assay for Nuclear Size (AID 2282907). Particulars: high-content imaging, actives raise or lower the signal. Put shortly:
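Nuclear size is measured by fluorescence high-content imaging of Hoechst-labelled HepG2 nuclei after 24 hr of treatment (0.39–200 uM, 0.5% DMSO). Cells are fixed in 3.7% formaldehyde before staining, and DMSO serves as the baseline for bidirectional curve fitting.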
`O=C(c1ccc(OCCN2CCCCC2)cc1)c1c(-c2ccc(O)cc2)sc2cc(O)ccc12`: the outcome was inactive.
Still for that read-out and setting: in the case of `C[C@]12CC[C@@H]3c4ccc(O)cc4CC[C@H]3[C@@H]1CC[C@@H]2O` it was “inactive”; in that of `C#C[C@]1(O)CC[C@H]2[C@@H]3CCc4cc(O)ccc4[C@H]3CC[C@@]21C`, “inactive”.
Same read-out and setting: in the case of `CC/C(=C(\c1ccccc1)c1ccc(OCCN(C)C)cc1)c1ccccc1` it was “inactive”.

A further assay in a line: APR_HepG2_CellLoss_24hr: Apredica 24-hour HepG2 Assay for Cell Loss (AID 2282908).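 For AC50: fit in both directions so a hit may be cell loss or gain.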 To be noted: high-content imaging. The protocol:
APR_HepG2_24hr is a cell-based, multiplexed-readout assay that uses HepG2, a human liver cell line, with measurements taken at 24 hours after chemical dosing in a 384-well plate.APR_HepG2_CellLoss_24hr is one of 10 assay component(s) measured or calculated from the APR_HepG2_24hr assay. It is designed to make measurements of cell number, a form of viability reporter, as detected with fluorescence intensity signals by HCS Fluorescent Imaging technology.Data from the assay component APR_HepG2_CellLoss_24hr was analyzed into 1 assay endpoint. This assay endpoint, APR_HepG2_CellLoss_24hr, was analyzed with bidirectional fitting relative to DMSO as the negative control and baseline of activity. Using a type of viability reporter, measures of all nuclear dna for gain or loss-of-signal activity can be used to understand the viability at the cellular-level. Furthermore, this assay endpoint can be referred to as a secondary readout, because this assay has produced multiple assay endpoints where this one serves a viability function. To generalize the intended target to other relatable targets, this assay endpoint is annotated to the cell cycle intended target family, where the subfamily is proliferation.
(§1) Cells were treated with dimethyl sulfoxide (DMSO) as a solvent control at a final concentration of 0.5% v/v or with compounds in DMSO with a resulting final DMSO concentration of 0.5% v/v. Compound treatment was done at concentrations of 0.39, 0.78, 1.56, 3.12, 6.24, 12.5, 25, 50, 100, and 200 uM in duplicate on each plate. Cells were treated with compounds for 1, 24, or 72 hr. Carbonyl […] m-chloro-phenylhydrazone (CCCP) and taxol were used as positive controls for mitochondrial function and cytoskeletal stability, respectively; DMSO served as the negative control for this experiment. Cells were fixed by the direct addition of 50 uL formaldehyde in Hank's Balanced Salt Solution (HBSS) to a final concentration of 3.7%. After incubation in the fixation medium for 30 min at room temperature (293-298 K), cells were rinsed twice with HBSS and treated with cell permeabilization buffer (16 uL of 0.5% Triton X-100) for 10 min at room temperature (293-298 K) before labeling. For mitochondrial membrane potential and mitochondrial measurements, pre-fixed cells were incubated with 50 uL of MitoTracker Red CMXRos (Invitrogen) at a concentration of 250 nM for 30 min before fixation. In the remaining cases, post-fixed cells were labeled by incubation with a multiplexed mixture of primary antibodies in HBSS for 60 min at room temperature (293-298 K) to detect immunoreactivity of c-Jun (1:500), phospho-histone H3 (1:100), phospho-histone H2A.x (1:200), p53 (1:400), alpha-tubulin (1:200) and Hoechst 33342 (2 ug/mL). […]
For the compound `O=C(c1ccc(OCCN2CCCCC2)cc1)c1c(-c2ccc(O)cc2)sc2cc(O)ccc12`, the result was inactive.
A word on the AC50: it is the concentration giving half of the maximal activity seen. With `C[C@]12CC[C@@H]3c4ccc(O)cc4CC[C@H]3[C@@H]1CC[C@@H]2O`, the AC50 was 18.7 µM (active).
Same read-out and setting: as for `C#C[C@]1(O)CC[C@H]2[C@@H]3CCc4cc(O)ccc4[C@H]3CC[C@@]21C`, the figure is 24.3 µM (active); as for `CC/C(=C(\c1ccccc1)c1ccc(OCCN(C)C)cc1)c1ccccc1`, 14.5 µM (active) and 17.8 µM (active).

The nature of a further assay: APR_HepG2_MicrotubuleCSK_24hr: Apredica 24-hour HepG2 Assay for Microtubule CSK Stabilty (AID 2282909). Particulars: HepG2 microtubule cytoskeleton imaging, actives raise or lower the signal. Put shortly: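 Compounds were applied to HepG2 cells for 24 hours across 0.39–200 uM in duplicate, with final DMSO at 0.5% v/v. Fixed, permeabilized cells were labeled for alpha-tubulin and nuclei, and tubulin fluorescence was quantified by imaging, fitted bidirectionally against DMSO.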
Consider `O=C(c1ccc(OCCN2CCCCC2)cc1)c1c(-c2ccc(O)cc2)sc2cc(O)ccc12`, for which the result was inactive.
Take `C[C@]12CC[C@@H]3c4ccc(O)cc4CC[C@H]3[C@@H]1CC[C@@H]2O`: the AC50 was 32.4 µM (active).
`C#C[C@]1(O)CC[C@H]2[C@@H]3CCc4cc(O)ccc4[C@H]3CC[C@@]21C`: the result was inactive.
As for `CC/C(=C(\c1ccccc1)c1ccc(OCCN(C)C)cc1)c1ccccc1`, the concentration at half-maximal activity (AC50) is 35.4 µM (active) and 44.5 µM (active).

The next assay is described as follows: APR_HepG2_MitoticArrest_24hr: Apredica 24-hour HepG2 Assay for Mitotic Arrest (AID 2282910). Particulars: high-content imaging, actives raise or lower the signal. Put shortly:
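High-content imaging of fixed HepG2 cells labeled with Hoechst 33342 and anti-phospho-histone H3, after 24 h treatment. Ten concentrations 0.39 to 200 uM in duplicate, final DMSO 0.5%; changes fitted both directions relative to DMSO.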
In the case of `O=C(c1ccc(OCCN2CCCCC2)cc1)c1c(-c2ccc(O)cc2)sc2cc(O)ccc12`, the result was inactive.
As for `C[C@]12CC[C@@H]3c4ccc(O)cc4CC[C@H]3[C@@H]1CC[C@@H]2O`, the half-maximal activity concentration (AC50) was 22.6 µM (active).
With `C#C[C@]1(O)CC[C@H]2[C@@H]3CCc4cc(O)ccc4[C@H]3CC[C@@]21C`, the concentration at half-maximal activity (AC50) was 10.9 µM (active).
Still for that read-out and setting: in the case of `CC/C(=C(\c1ccccc1)c1ccc(OCCN(C)C)cc1)c1ccccc1` it was 7.3 µM (active) and 6.94 µM (active).

The nature of another assay: APR_HepG2_MitoMembPot_24hr: Apredica 24-hour HepG2 Assay for Mitochondrial Membrane Potential (AID 2282911). To be noted: imaging, actives raise or lower the signal. The method, boiled down:
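Human hepatoma HepG2 cultures received ten compound concentrations up to 200 uM for 24 hr. Membrane-potential dye signal, captured by automated fluorescence microscopy, was scored for gain or loss against DMSO controls.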
Regarding `O=C(c1ccc(OCCN2CCCCC2)cc1)c1c(-c2ccc(O)cc2)sc2cc(O)ccc12`, the compound was called inactive.
`C[C@]12CC[C@@H]3c4ccc(O)cc4CC[C@H]3[C@@H]1CC[C@@H]2O`: the outcome was inactive.
The same measure, in the same setting: in the case of `C#C[C@]1(O)CC[C@H]2[C@@H]3CCc4cc(O)ccc4[C@H]3CC[C@@]21C` it was “inactive”.
In the case of `CC/C(=C(\c1ccccc1)c1ccc(OCCN(C)C)cc1)c1ccccc1`, the concentration at half-maximal activity (AC50) is 39.2 µM (active) and 24.9 µM (active).

A short description of the next assay: APR_HepG2_MitoMass_24hr: Apredica 24-hour HepG2 Assay for Mitochondrial Mass (AID 2282912). To be noted: high-content imaging, actives raise or lower the signal. The method, boiled down: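 After 24 hr of treatment at 0.39 to 200 uM, HepG2 cells take up 250 nM MitoTracker Red CMXRos for 30 min and are then fixed with 3.7% formaldehyde. Per-well images are quantified, and any change in either direction is scored against solvent.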
With `O=C(c1ccc(OCCN2CCCCC2)cc1)c1c(-c2ccc(O)cc2)sc2cc(O)ccc12`, the call was inactive.
Still for that read-out and setting: in the case of `C[C@]12CC[C@@H]3c4ccc(O)cc4CC[C@H]3[C@@H]1CC[C@@H]2O` it was “inactive”; in that of `C#C[C@]1(O)CC[C@H]2[C@@H]3CCc4cc(O)ccc4[C@H]3CC[C@@]21C`, “inactive”.
Consider `CC/C(=C(\c1ccccc1)c1ccc(OCCN(C)C)cc1)c1ccccc1`, for which the AC50 is 6.38 µM (active) and 7.4 µM (active).

A further assay can be described thus: APR_HepG2_p53Act_24hr: Apredica 24-hour HepG2 Assay for p53 Activation (AID 2282913).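 Note: p53 protein immunofluorescence averaged per cell in HepG2 with Hoechst nuclei.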 To be noted: high-content imaging, actives raise or lower the signal. Put shortly: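 Automated fluorescence imaging quantifies p53 immunostaining in HepG2 cells after a 24 hr exposure (0.39–200 uM, duplicate, 0.5% DMSO). Nuclei are located by Hoechst 33342 staining.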
Regarding `O=C(c1ccc(OCCN2CCCCC2)cc1)c1c(-c2ccc(O)cc2)sc2cc(O)ccc12`, the result was inactive.
Take `C[C@]12CC[C@@H]3c4ccc(O)cc4CC[C@H]3[C@@H]1CC[C@@H]2O`: the concentration at half-maximal activity (AC50) is 25.1 µM (active).
On the same count and under the same terms, as for `C#C[C@]1(O)CC[C@H]2[C@@H]3CCc4cc(O)ccc4[C@H]3CC[C@@]21C`, the figure is 87.5 µM (active); as for `CC/C(=C(\c1ccccc1)c1ccc(OCCN(C)C)cc1)c1ccccc1`, 16.1 µM (active) and 11.3 µM (active).

A further assay in a line: APR_HepG2_CellCycleArrest_72hr: Apredica 72-hour HepG2 Assay for Cell Cycle Arrest (AID 2282914). Particulars: high-content imaging, actives raise or lower the signal. As for the experimental part:
APR_HepG2_72hr is a cell-based, multiplexed-readout assay that uses HepG2, a human liver cell line, with measurements taken at 72 hours after chemical dosing in a 384-well plate.APR_HepG2_CellCycleArrest_72hr is one of 10 assay component(s) measured or calculated from the APR_HepG2_72hr assay. It is designed to make measurements of cell phenotype, a form of morphology reporter, as detected with fluorescence intensity signals by HCS Fluorescent Imaging technology.Data from the assay component APR_HepG2_CellCycleArrest_72hr was analyzed into 1 assay endpoint. This assay endpoint, APR_HepG2_CellCycleArrest_72hr, was analyzed with bidirectional fitting relative to DMSO as the negative control and baseline of activity. Using a type of morphology reporter, measures of all nuclear dna for gain or loss-of-signal activity can be used to understand the signaling at the pathway-level as they relate to the gene . Furthermore, this assay endpoint can be referred to as a primary readout, because this assay has produced multiple assay endpoints where this one serves a signaling function. To generalize the intended target to other relatable targets, this assay endpoint is annotated to the cell cycle intended target family, where the subfamily is arrest.
as §1, with “ug/mL). Cells were labeled for multiplexed imaging on two separate plates: a) Hoechst 33342, MitoTracker Red, phospho-histone H3, and alpha-tubulin, and b) Hoechst 33342, phospho-histone H2A.x, and c-Jun. A final rinse with HBSS (50 uL) was performed before analysis. The primary and secondary antibodies for the proteins were phospho-histone H3 (rabbit anti-phospho-histone H3 and FITC-donkey anti-rabbit IgG), phospho-histone H2A.x (mouse anti-phospho-histone H2A.x and FITC-donkey anti-mouse IgG), c-Jun (rabbit anti-phospho-c-Jun and Cy3-donkey anti-rabbit IgG), p53 (sheep anti-p53 and Cy5-donkey anti-sheep IgG), alpha-tubulin (mouse anti-alpha-tubulin and Cy5-donkey anti-mouse IgG).” for “ug/mL).”
Regarding `O=C(c1ccc(OCCN2CCCCC2)cc1)c1c(-c2ccc(O)cc2)sc2cc(O)ccc12`, the result was inactive.
For the compound `C[C@]12CC[C@@H]3c4ccc(O)cc4CC[C@H]3[C@@H]1CC[C@@H]2O`, the outcome was inactive.
Consider `C#C[C@]1(O)CC[C@H]2[C@@H]3CCc4cc(O)ccc4[C@H]3CC[C@@]21C`, for which the half-maximal activity concentration (AC50) was 27.9 µM (active).
Take `CC/C(=C(\c1ccccc1)c1ccc(OCCN(C)C)cc1)c1ccccc1`: the half-maximal activity concentration (AC50) was 29.4 µM (active) and the compound was classed as inactive.
